Measurements taken from PubChem BioAssay AID624257 (Broad Institute, 2012).
Potency and affinity values are given separately. The source made the active and inactive calls.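 The calls were made as follows: active = compound slowing PglD reaction, half-maximal concentration at most twice top tested dose, in every test run; inconclusive = test runs disagree, or weak flat or poorly fitted curves; inactive = the rest.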

These molecules were tested against PglD acetyltransferase (Campylobacter jejuni) (UniProt O86157) (assay: inhibition of C. jejuni PglD N-acetyltransferase – biochemical, DTNB absorbance, cherry-picked samples, set 2, dose response (AID 624257)). Settings: Purified PglD, DTNB absorbance 412 nm, CoA release; series mostly up to 19.5 µM.
Sequence of PglD acetyltransferase (Campylobacter jejuni) (O86157 1-203): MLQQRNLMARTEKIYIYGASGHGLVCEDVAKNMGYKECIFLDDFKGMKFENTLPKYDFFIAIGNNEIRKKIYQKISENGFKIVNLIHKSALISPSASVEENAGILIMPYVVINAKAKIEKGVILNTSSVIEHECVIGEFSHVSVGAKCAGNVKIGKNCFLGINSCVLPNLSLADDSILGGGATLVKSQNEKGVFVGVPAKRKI

| Structure (SMILES) | outcome |
| --- | --- |
| CCn1c(SCc2nc3sc(C(=O)O)c(C)c3c(=O)[nH]2)nc2ccccc21 | inactive |
| C=CC1=C(C(=O)O)N2C(=O)[C@@H](NC(=O)/C(=N/OCC(=O)O)c3csc(N)n3)[C@H]2SC1 | inactive |
| CCc1ccc(N=C2NC(=O)/C(=C/c3cc(Br)c(OCC(=O)O)c(OC)c3)S2)cc1 | inactive |
